# What was measured:
# Assay type in all cases: functional
# Plasmodium falciparum [1] = experiment: GSK_TCMDC: Inhibition of Plasmodium falciparum 3D7 in whole red blood cells, using parasite LDH activity as an index of growth. Test compounds present at 2uM
# Plasmodium falciparum [2] = experiment: GSK_TCMDC: Inhibition of Plasmodium falciparum Dd2 in whole red blood cells, using parasite LDH activity as an index of growth. Test compounds present at 2uM
# HepG2 = experiment: GSK_TCMDC: Percent inhibition of human HepG2 cell line. Test compounds present at 10uM.
Compound,Inhibition (Plasmodium falciparum [1]),Inhibition (Plasmodium falciparum [2]),Inhibition (HepG2)
COc1ccc2nccc([C@@H](O)CN3CCC(NC(=O)c4cccc(C(=O)c5ccccc5)c4)CC3)c2c1,99%,99%,13%
CCCCN1CC[C@@H](CCC(O)c2ccnc3ccc(OCCC(C)C)cc23)[C@@H](CC)C1.O=C(O)C(=O)O (stereo not given in full),94%,90%,22%
O=C(Cn1c(CCc2cccc(F)c2F)nc(=O)c2ccccc21)N(CCN1CCCCC1)Cc1ccc(-c2ccc(C(F)(F)F)cc2)cc1.O=C(O)C(O)C(O)C(=O)O,100%,89%,32%
COc1ccc(CN2C(=S)N(Cc3ccccc3)C(=O)C2CC(=O)Nc2ccccc2)cc1OC (stereo not given),96%,73%,6%
Cc1c(Cc2ccccc2)c(=O)oc2c(C)c3c(cc12)CN(CC(C)c1ccccc1)CO3 (stereo not given),98%,98%,1%
COc1ccc2ncc(F)c(CCN3CCC(NCc4cc(F)c5c(c4)OCCO5)CC3)c2n1.Cl,100%,67%,15%
Cc1cccc2nc(-c3ccc(-c4cccc(NC(=O)CCc5c[nH]cn5)c4)s3)[nH]c12,94%,70%,2%
CN1CCN(c2nc(NCCNc3ccc([N+](=O)[O-])cc3)c3ccccc3n2)CC1,90%,25%,37%
Cc1ccc(C)c(S(=O)(=O)NCC2CCN(Cc3ccc(O)cc3)CC2)c1.O=C(O)C(F)(F)F,87%,57%,16%
CN(C)c1ccc(CN2CCC(NC(=O)c3ccc(-c4ccccc4F)s3)CC2)cc1.O=C(O)C(F)(F)F,86%,27%,41%
Cc1c(Cl)cccc1S(=O)(=O)Nc1ccc(CCN2CCC(N)CC2)cc1.Cl,90%,4%,23%
COc1ccc(Nc2ncc3c(-c4cccc(NC(=O)Cc5ccncc5)c4)c[nH]c3n2)cc1OC,99%,87%,23%
O=C(O)C(F)(F)F.O=S(=O)(NCCN1CCCC1)c1ccc(-c2cccc(CNCc3ccc(F)cc3)c2)s1,99%,50%,48%
CC(C)(C)OC(=O)N(Cc1cc(-n2nnnc2C(F)(F)F)ccc1O)[C@H]1CCCN(C(=O)OC(C)(C)C)[C@H]1c1ccccc1,98%,66%,14%
COCCn1c(Sc2ccc(C#N)c([N+](=O)[O-])c2)nnc1-c1ccc(N(C)C)cc1,89%,66%,2%
COc1ccc(-c2nonc2NC(=O)c2cccc(Cl)c2)cc1OC,98%,63%,41%
COc1ccc(CNCCc2cccs2)cc1-c1ccc(S(=O)(=O)NCCN2CCCC2)s1.O=C(O)C(F)(F)F,99%,21%,41%
Cc1ccc(N2C(N)=NC(N)=NC2(C)C)cc1.Cl,96%,20%,43%
Cc1cc(N2CCCC2)nc(Nc2ccc(NC(=O)c3cccc(F)c3)cc2)n1,97%,28%,39%
CC(C)(C)NC(=O)C(c1ccc(F)cc1)N(C(=O)c1ccc(CN2CCOCC2)o1)c1ccc(C2CCCCC2)cc1 (stereo not given),87%,68%,0%

Compound,Inhibition (Plasmodium falciparum [1]),Inhibition (Plasmodium falciparum [2]),Inhibition (HepG2)
Cl.Nc1c2c(nc3ccc(NC(=O)Cc4ccccc4)cc13)CCCC2,100%,0%,9%
COc1ccc(NC(=O)NC2CCN(CCCCCNC(=O)/C=C/c3ccc(Cl)c(Cl)c3)CC2)cc1,96%,1%,5%
CN1CCCN(Cc2cccc(-c3ccc(NC(=O)c4cccc(C#N)c4)cc3)c2)CC1.O=C(O)C(F)(F)F,100%,96%,27%
Cc1occc1C(=O)Nc1nc(-c2ccccn2)nc2ccsc12,98%,98%,68%
CN1CCCc2cc(NC(=O)c3cc(-c4ccc(Cl)cc4)cs3)ccc2C1.O=C(O)C(F)(F)F,100%,34%,15%
Cc1[nH]cnc1-c1cccc(NC(=O)c2cc3ccccc3s2)c1,99%,48%,5%
NC1CCCN(Cc2cccc(-c3ccc(-c4nc5ccccc5[nH]4)s3)c2)C1.O=C(O)C(F)(F)F (stereo not given),98%,88%,21%
O=[N+]([O-])c1ccccc1/C=N/Nc1ccnc2cc(Cl)ccc12,100%,89%,0%
Br.Cc1cc(C)c(CON2C(=N)N=C(N)NC2(C)C)cc1C,92%,93%,65%
COc1ccc2ncc(F)c([C@@H](O)CN3CCC(NCc4cc5c(cn4)OCCO5)CC3)c2c1.Cl,100%,98%,0%
COCCNc1nc(N2CCC(CNC(=O)c3ccc(-c4ccc(C(=O)N(C)C)cc4C)cc3)CC2)nc2cc(OC)c(OC)cc12,98%,97%,12%
COc1ccc(CN2CCN(C(=O)c3cccs3)CC2)c(O)c1,97%,2%,7%
COc1ccc2nccc([C@@H](O)CN3CCC(NCc4cc5c(F)ccc(F)c5[nH]4)CC3)c2n1.CS(=O)(=O)O,100%,76%,22%
CCOC(=O)N1CCN(CCCCNc2c3ccc(Cl)cc3nc3ccc(OC)cc23)CC1.Cl,100%,98%,25%
CCOCCCNc1nc2cc(OC)c(OC)cc2c2nc(-c3ccccc3)nn12,96%,98%,10%
CC(C)(C)OC(=O)NCc1ccc(Nc2nnc(-c3ccc(OCC(=O)NC[C@@H]4CC[C@H]5C[C@@H]4C5(C)C)c([N+](=O)[O-])c3)o2)cc1,94%,52%,29%
COc1cccc(NC(=O)c2nc(N3CCN(c4ccncc4)CC3)ccc2Cl)c1.O=C(O)C(F)(F)F,97%,65%,14%
Cc1noc(C)c1-c1ccc2c(Nc3ccc(Cl)cc3)c(C(N)=O)cnc2c1.Cl,94%,67%,9%
O=C(Nc1cccc(C(F)(F)F)c1)c1ccc(S(=O)(=O)NC2CCN(CC3CCCCC3)C2)cc1.O=C(O)C(F)(F)F (stereo not given),92%,0%,16%
CN(C)CCn1c(=N)n(CC(O)c2ccc(Cl)c(Cl)c2)c2ccccc21.Cl (stereo not given),99%,6%,20%

Compound,Inhibition (Plasmodium falciparum [1]),Inhibition (Plasmodium falciparum [2]),Inhibition (HepG2)
CN(C)c1ccc(-c2csc(C(=O)NCC3CCN(CCC(C)(C)C)C3)c2)cc1.O=C(O)C(F)(F)F (stereo not given),87%,16%,29%
O=C(Nc1cncc(NC(=O)c2ccc(Cl)c(Cl)c2)c1)c1ccc(Cl)c(Cl)c1,100%,70%,12%
CCOc1ccccc1C(=O)N1CCc2cc3nccc(N4CCN5CCC[C@H]5C4)c3cc21,100%,58%,4%
CC1CCN(Cc2cccc(C(=O)NCc3ccc(F)c(-c4cccc(CN5CCN[C@@H](C)C5)c4)c3)c2)CC1.O=C(O)C(F)(F)F,91%,64%,26%
O=C1OC(c2cc3ccccc3n2S(=O)(=O)c2ccccc2)(c2cc3ccccc3n2S(=O)(=O)c2ccccc2)c2ccccc21,95%,78%,1%
CC(C)c1cn2c3c(cc(C(=O)N[C@@H](Cc4ccccc4)[C@H](O)CNC4CCOCC4)cc13)N(C)S(=O)(=O)CC2.O=CO,98%,99%,9%
Cc1cc(=NN=Cc2ccc(F)cc2)c2cccc(C)c2[nH]1,100%,99%,7%
Cc1ccccc1OCC(O)CNC1CCC(NCC(O)COc2ccccc2C)CC1 (stereo not given),98%,24%,96%
COc1cccc(OC)c1C(=O)N1CCC2(CC1)C(=O)N(CC(=O)NC1CCCCC1)CN2c1ccccc1,92%,91%,16%
CNCc1ccc(-c2ccc3ccnc(N)c3c2)cc1,94%,98%,46%
CCCCCCCc1c(C)nc2cc(OC)ccc2c1O,99%,98%,5%
Cc1[nH]c(C)c(-c2ccc(CCc3ccc(F)cc3F)cc2)c(=O)c1Cl,98%,97%,5%
COc1ccc(CCN2CCC(Nc3nc4ccccc4n3CCc3ccc(OC)cc3)CC2)cc1.Cl,100%,88%,34%
O=C(NCC1CCC(C(=O)NCc2cccc(C(F)(F)F)c2)CC1)c1ccc(O)c(-c2ccc(Cl)c(Cl)c2)c1 (stereo not given),98%,41%,5%
COc1cc2c(C3CCN(CC4CCN(C(=O)/C=C/c5ccc(Cl)c(Cl)c5)CC4)CC3)c[nH]c2cn1,100%,88%,27%
COC(=O)c1cccc(CNCc2cccc(-c3ccc(-c4nc5ccccc5[nH]4)s3)c2)c1.O=C(O)C(F)(F)F,93%,59%,0%
COc1ccc(C=C2SC(=O)N=C2Nc2ccccc2)c(OC)c1,91%,89%,51%
COc1ccc2nccc(NC(=O)N3CCC(NCc4cc5c(F)ccc(F)c5[nH]4)CC3)c2n1.O=C(O)C(=O)O,99%,40%,6%
O=C(/C=C/c1ccc(Cl)c(Cl)c1)NCCCCCN1CCC(n2c(=O)[nH]c3ccccc32)CC1,97%,0%,38%
Cc1cccc(CNc2nc(C)cc(N[C@@H](Cc3ccccc3)C(=O)NCCOc3ccccc3)n2)c1.O=C(O)C(F)(F)F,93%,54%,28%

# From ChEMBL document CHEMBL1157539, “Thousands of chemical starting points for antimalarial lead identification” (Nature, 2010)
